Test systems include SR leukemia; RPMI-8226 leukemia; OVCAR-8 ovarian; OVCAR-5 ovarian; OVCAR-4 ovarian; IGROV1 ovarian; OVCAR-3 ovarian; HS 578T breast; NCI/ADR-RES ovarian; SK-OV-3 ovarian.
Common to all, as to experiment: NCI-60 one-dose screen, 48 h (100 = growth as untreated, 0 = no growth, -100 = all killed)
Conditions in all cases: 10 µM unless noted

Compounds without any hit were thinned out: in the full panel of roughly 83,000, 20% have a hit.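 Single-concentration screen, 48 h exposure, 96-well plates. Endpoint: percent growth. Below 10 = active.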 Unmarked numbers belong to inactive results. Activity calls are given as the source filed them.

For `C/C(=N\O)c1ccc(Cl)cc1`, the growth in the test on SR leukemia is 78.1%; in the test on RPMI-8226 leukemia, 107%; in the test with OVCAR-8 ovarian, 88.6%; with OVCAR-5 ovarian, 118%; with OVCAR-4 ovarian it was 109%; in the test on IGROV1 ovarian, 155%. For the same molecule, the figures for the growth in the test on OVCAR-3 ovarian, with HS 578T breast and in the test with NCI/ADR-RES ovarian were 113%, 90.4% and 108%, respectively.
In the case of `CN1CCc2nc3sc(C(N)=O)c(N)c3c(-c3cccs3)c2C1`, the growth in the test with SR leukemia is 22.8%; in the test with RPMI-8226 leukemia, 75.7%; with OVCAR-8 ovarian it was 22.2%; with OVCAR-5 ovarian, 15.1%; in the test with OVCAR-4 ovarian it was 64.5%; with SK-OV-3 ovarian, 57.4%. In addition, the growth in the test on OVCAR-3 ovarian is -32.5% (active); in the test on HS 578T breast, 32.4%; in the test with NCI/ADR-RES ovarian, 40.6%.
`CN(C)CCNC(=O)c1cc2c3cc(Cl)ccc3[nH]c2c2ncccc12`: the growth with SR leukemia is -17.6% (active); in the test on RPMI-8226 leukemia, -11% (active); in the test on OVCAR-8 ovarian, 19%; in the test on OVCAR-5 ovarian it was 32.7%; in the test with OVCAR-4 ovarian, 34.1%; with IGROV1 ovarian, 20.9%. For the same molecule, the values for the growth in the test on OVCAR-3 ovarian, in the test with HS 578T breast and in the test with NCI/ADR-RES ovarian were 0.195% (active), 24.2% and 25.3%, respectively.
For `COc1ccccc1N1CCCCC1`, the growth in the test with SR leukemia was 112%; with RPMI-8226 leukemia it was 101%; in the test on OVCAR-8 ovarian, 110%; with OVCAR-5 ovarian it was 86.2%; with OVCAR-4 ovarian, 109%; with SK-OV-3 ovarian, 100%. Moreover, the growth is 114% with OVCAR-3 ovarian, 101% in the test with HS 578T breast and 106% in the test with NCI/ADR-RES ovarian.
`O=C(/C=C/c1cccc(Cl)c1)c1cccc(OCCCOc2cccc(C(=O)/C=C/c3cccc(Cl)c3)c2)c1`: the growth was 37.1% in the test on SR leukemia; -8.65% (active) in the test with RPMI-8226 leukemia; 98.2% in the test on OVCAR-8 ovarian; 113% with OVCAR-5 ovarian; 102% in the test on OVCAR-4 ovarian; 92.7% in the test on IGROV1 ovarian. Moreover, the growth in the test on OVCAR-3 ovarian was 102%; with HS 578T breast, 105%; in the test with NCI/ADR-RES ovarian, 99.6%.
With `COC1=CC(c2ccc[nH]2)=N/C1=C\c1[nH]c(C)c(C)c1CCC(=O)OCc1ccccc1`, the growth was -47.1% (active) with SR leukemia; -51.1% (active) with RPMI-8226 leukemia; -11.3% (active) in the test with OVCAR-8 ovarian; 7.87% (active) in the test on OVCAR-5 ovarian; 9.61% (active) in the test with OVCAR-4 ovarian; 29.5% in the test on SK-OV-3 ovarian. The growth in the test with OVCAR-3 ovarian was -73.8% (active); in the test with HS 578T breast, -9.2% (active); in the test on NCI/ADR-RES ovarian it was -0.591% (active).
For the molecule `O=C1C(Cl)=C(NCCCCCCNC2=C(Cl)C(=O)c3ccccc3C2=O)C(=O)c2ccccc21`, the growth was 88% with SR leukemia; 85.2% in the test with RPMI-8226 leukemia; 77.6% with OVCAR-8 ovarian; 110% with OVCAR-5 ovarian; 22.5% with OVCAR-4 ovarian; 98% in the test on SK-OV-3 ovarian. Further, the growth in the test with OVCAR-3 ovarian is 47.3%; in the test with HS 578T breast, 89.3%; in the test with NCI/ADR-RES ovarian, 93.5%.
As to `O=[N+]([O-])c1cccc(-c2nc3cc4nc5ccccc5[nH]c4cc3n2)c1`, the growth was 93.4% in the test with SR leukemia; 101% in the test on RPMI-8226 leukemia; 98.2% in the test on OVCAR-8 ovarian; 111% in the test with OVCAR-5 ovarian; 98.3% with OVCAR-4 ovarian; 99.1% in the test on IGROV1 ovarian. The growth in the test on OVCAR-3 ovarian was 98.7%; with HS 578T breast it was 109%; in the test on NCI/ADR-RES ovarian, 101%.
Regarding `Cc1ccccc1/C=C/C(=O)c1cccc(OCCCCOc2cccc(C(=O)/C=C/c3ccccc3C)c2)c1`, the growth in the test on SR leukemia was 74.4%; with RPMI-8226 leukemia it was -6.51% (active); with OVCAR-8 ovarian, 97.6%; in the test with OVCAR-5 ovarian it was 103%; with OVCAR-4 ovarian it was 87.1%; in the test on SK-OV-3 ovarian it was 107%. In addition, the growth is 104% in the test on OVCAR-3 ovarian, 106% in the test on HS 578T breast and 99.1% in the test with NCI/ADR-RES ovarian.
Consider `COc1ccc(NC2=C(I)C(=O)c3ncccc3C2=O)cc1`, for which the growth in the test with SR leukemia was 6.66% (active); in the test with RPMI-8226 leukemia, 4.44% (active); in the test on OVCAR-8 ovarian, 8.5% (active); in the test on OVCAR-5 ovarian, -62.8% (active); in the test on OVCAR-4 ovarian, -88.3% (active); in the test with IGROV1 ovarian it was -43.9% (active). Besides, the growth with OVCAR-3 ovarian is -10.1% (active); in the test with HS 578T breast, -15.9% (active); with NCI/ADR-RES ovarian, 0.698% (active).
In the case of `COc1ccc(-c2nc3cc(C(=O)NCc4ccccc4)ccc3n2C2CCCCC2)cc1`, the growth with SR leukemia is 43.8%; in the test with RPMI-8226 leukemia it was 69.2%; in the test with OVCAR-8 ovarian it was 93%; with OVCAR-5 ovarian it was 84.9%; in the test on OVCAR-4 ovarian, 80.4%; in the test with IGROV1 ovarian, 105%. In addition, the values for the growth in the test on OVCAR-3 ovarian, in the test with HS 578T breast and in the test with NCI/ADR-RES ovarian were 85.8%, 76.3% and 88.5%, respectively.
With `COc1ccc(/C=C(\C#N)n2nnc3ccc(Cl)cc32)cc1`, the growth in the test with SR leukemia is 29.9%; in the test on RPMI-8226 leukemia it was 67.8%; with OVCAR-8 ovarian, 48.8%; in the test on OVCAR-5 ovarian it was 92%; in the test with OVCAR-4 ovarian, 71.6%; in the test on SK-OV-3 ovarian, 108%. For the same molecule, the results for the growth in the test on OVCAR-3 ovarian, in the test on HS 578T breast and with NCI/ADR-RES ovarian were -18.4% (active), 74.4% and 39.3%, respectively.
For `Fc1ccc(CNc2c3ccccc3nc3ccccc23)c(F)c1`, the growth with SR leukemia was 25.2%; in the test with RPMI-8226 leukemia, 28.3%; in the test with OVCAR-8 ovarian it was 40.2%; in the test on OVCAR-5 ovarian it was 51.7%; in the test on OVCAR-4 ovarian, -8.19% (active); with SK-OV-3 ovarian, 59.8%. Further, the values for the growth in the test with OVCAR-3 ovarian, in the test on HS 578T breast and in the test on NCI/ADR-RES ovarian were 70.2%, 75.4% and 36.2%, respectively.
As to `COc1ccc(/C=C/C(=O)c2cc3c(N)c(C(=O)Nc4cccc5ccccc45)sc3nc2C)cc1`, the growth in the test on SR leukemia was 44.1%; in the test with RPMI-8226 leukemia, 33.4%; with OVCAR-8 ovarian it was 81%; in the test with OVCAR-5 ovarian, 103%; with OVCAR-4 ovarian, 88.7%; in the test on IGROV1 ovarian it was 70.4%. For the same molecule, the growth in the test with OVCAR-3 ovarian was 22%; with HS 578T breast, 47.6%; in the test with NCI/ADR-RES ovarian it was 58.8%.

These data come from PubChem BioAssay (NCI).
